# Data: PubChem BioAssay (NCATS)
# Inconclusive results are not listed. Entries that show only a call come without a potency. The source made the active and inactive calls. Calls come from the whole dose curve; as a rule, active = well fitted inhibition curve with a large enough effect; inconclusive = small, poorly fitted or top-dose-only effect; inactive = no such curve, though single readings can be large or run the other way.
# Target: Muscarinic acetylcholine receptor M1 (Rattus norvegicus) (UniProt P08482)
# Sequence (P08482 whole entry, looked up): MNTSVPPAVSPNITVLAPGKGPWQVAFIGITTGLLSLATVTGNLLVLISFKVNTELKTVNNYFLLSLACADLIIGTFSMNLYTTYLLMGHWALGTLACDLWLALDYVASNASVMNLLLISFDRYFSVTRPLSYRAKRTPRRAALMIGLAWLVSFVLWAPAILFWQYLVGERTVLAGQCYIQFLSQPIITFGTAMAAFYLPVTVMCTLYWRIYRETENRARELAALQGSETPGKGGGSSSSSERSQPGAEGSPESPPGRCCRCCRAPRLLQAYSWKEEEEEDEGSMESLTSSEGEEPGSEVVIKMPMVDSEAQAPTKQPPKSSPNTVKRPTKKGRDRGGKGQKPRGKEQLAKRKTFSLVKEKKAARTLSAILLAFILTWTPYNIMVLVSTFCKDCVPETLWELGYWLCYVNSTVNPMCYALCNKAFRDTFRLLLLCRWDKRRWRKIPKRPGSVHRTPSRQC
# Assay: qHTS Assay for Antagonists of Acetylcholine Muscarinic M1 Receptor: Measurement of IP-One Response (AID 944); note: nearly all actives have a fitted effect of over 75% in size
# Settings: CHO-M1 cells, IP-One HTRF, antagonist mode; series mostly up to 46.1 µM
# Excerpt: NIH Molecular Libraries Screening Centers Network [MLSCN]
# NIH Chemical Genomics Center [NCGC]
# Acetylcholine muscarinic M1 receptor is a G-protein coupled receptor (GPCR) coupling to the Gq G protein. It is mainly expressed in brain and functionally related to the learning and memory processes. The agonists of this receptor have the potential for the treatment of Alzheimer's disease and cognitive impairments associated with Schizophrenia.
# Upon an activation of the M1 receptor, phosholipase C (PLC) is activated to produce inositol 1,4,5-trisphosphate (IP3) and diacyl glycerol (DAG). The IP3 is very rapidly hydrolyzed to IP2, IP1 and then inositol by a series of enzymes and Ca2+ is quickly pumped back into ER by the calcium pump on the ER membrane, which effectively switches off the IP3 and Ca2+ signaling. For compound screen, the changes in intracellular free Ca2+ concentration can be measured by the fluorescence calcium dye such as Fura-2, Fluo-3 and Fluo-4 with a fluorescence kinetic plate reader. IP1 or total IPs including IP1, IP2 and IP3 are usually measured as an alternative method for assessing the function of Gq-coupled GPCRs. We have applied a time-resolved fluorescence based (TR-FRET) IP1 assay in which an IP1 specific antibody is used to detect the labeled IP1 tracer. When the cell lysate contains the elevated IP1, the TR-FRET between the labeled antibody and IP1 tracer is disrupted resulting in a reduction in the total signal. Since the TR-FRET is used, a homogenous assay with out cell wash and medium change is possible which also can be miniaturized into the high density format for HTS.
# We have obtained a M1-CHO cell line transfected with rat acetylcholine M1 receptor and optimized this IP-One assay with this cell line for compound screening as a counter-screen assay for other Gq-coupled GPCRs.
# NCGC Assay Protocol Summary:
# The CHO-M1 (CHO-M1) cell line transfected with the rat acetylcholine muscarinic M1 receptor was obtained from American Type Culture Collection (ATCC). The cells were maintained in call culture flasks with F12 Kaighn's media (Invitrogen) supplemented with 10 % FBS, 100 units/ml penicillin, 100 ug/ml streptomycin and 250 ug/ml geneticin (Invitrogen) at 37C, 5 % CO2 in a humidified atmosphere. At 90-95 % confluence, the cells were then detached in 15 ml 0.25 % trypsin by 3 minutes incubation at 37C and centrifuged at 1000 RPM to remove the trypsin solution. The resulting cell pellet was resuspended in the cell freezing media containing 10 % DMSO (Invitrogen) at a density of 4 x 10^7 cells/ml. The aliquots of cells at 0.5 - 1 ml per vial were frozen down slowly at 1 degree C/min using a Cryo 1 degree C freezing container in the presence of isopropanol (Nalgene Nunc, Rochster, NY) overnight in a -80C freezer. The frozen cells were then transferred to liquid nitrogen for the storage up to one year.
# The resuspended frozen cells were plated at 3 ul/well with 2000 cells in the black, tissue culture treated, clear bottom 1536-well plates. The cells were cultured at 37C, 5 % CO2 for overnight to allow the cells recovering from the frozen state. 20 nl/well of compound in DMSO solution was added to the assay plate and incubated for 10 min. Carbachol was prepared in stimulation buffer (10mM Hepes, 1mM CaCl2, 0.5 mM MgCl2, 4.2 mM KCl, 146 mM NaCl, 5.5 mM glucose 50mM LiCl 50mM pH7.4) which was added to the assay plate at 1 ul/well. After an incubation with carbachol at 37C, 5 % CO2 for 30 min, all the wells in the assay plate were added with 1 ul/well of d2 conjugated IP1 (d2-IP1) and 1 ul/well of Eu+ cryptate conjugated anti-IP1 antibody (Eu+-Ab), both from the IP-One kit (Cisbio USA., Inc.). After 10 min incubation at the room temperature, the assay plates were measured in the HTRF detection mode in ViewLux plate reader (Ex=337 nm. Em(1)=620 and Em(2)=665 nm)
# 1536-well assay protocol:
# (1) 4 ul/well containing 2000 M1-CHO cells in 1536 tissue culture treated white plate
# (3) Add 23 nl compound diluted in DMSO
# […]
# Potency is the fitted concentration of half-maximal effect.
row,Structure (SMILES),Potency
1,Cc1c(OCC(F)(F)F)ccnc1CS(=O)c1nc2ccccc2[nH]1 (configuration not stated),inactive
2,CCN(CC)C(=S)SSC(=S)N(CC)CC,inactive
3,O=c1c(O)c(-c2ccc(O)cc2O)oc2cc(O)cc(O)c12,inactive
4,O=Nc1c(-c2c(O)[nH]c3cc(Br)ccc23)[nH]c2ccccc12,14.1 µM (active)
5,CC(C)c1ccc2c(c1)c(SC(C)(C)C)c(CC(C)(C)C(=O)O)n2Cc1ccc(Cl)cc1,inactive
6,O=c1c(O)c(-c2cc(O)c(O)c(O)c2)oc2cc(O)cc(O)c12,inactive
7,O=C1c2ccccc2-c2n[nH]c3cccc1c23,inactive
8,C[C@H](Cc1ccc(O)c(O)c1)[C@@H](C)Cc1ccc(O)c(O)c1,inactive
9,O=C(CCc1ccc(O)cc1)c1c(O)cc(O)cc1O,inactive
10,Cc1cc(O)c2c(c1)C(=O)c1cc(O)cc(O)c1C2=O,inactive
11,Oc1ccc(-c2nc(-c3ccc(F)cc3)c(-c3ccncc3)[nH]2)cc1,inactive
12,Nc1nc(OCc2ccccc2)c2[nH]cnc2n1,inactive
